Assay results taken from PubChem BioAssay (NCI).
About 83,000 compounds went through this panel and 20% of them were active in at least one assay; those are over-represented in the sample as a whole.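 48-hour exposure, single concentration, 96-well plates; percent growth endpoint where 0 means no net growth. Active: below 10.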 A number with no mark means an inactive call. The source made the active and inactive calls.

Tests used:
Test in all cases: NCI-60 one-dose screen, 48 h (100 = growth as untreated, 0 = no growth, -100 = all killed)
Settings in all cases: 10 µM unless noted
[1] = system: DU-145 prostate
[2] = system: K-562 leukemia
[3] = system: MALME-3M melanoma
[4] = system: MDA-MB-231 breast
[5] = system: RXF 393 renal
[6] = system: SF-268 CNS
[7] = system: SF-295 CNS
[8] = system: SF-539 CNS
[9] = system: UACC-257 melanoma
[10] = system: M14 melanoma
[11] = system: HCT-15 colon
[12] = system: HT29 colon
[13] = system: SNB-75 CNS
[14] = system: U251 CNS
[15] = system: PC-3 prostate
[16] = system: SK-MEL-5 melanoma
[17] = system: UACC-62 melanoma
[18] = system: LOX IMVI melanoma
[19] = system: SK-MEL-28 melanoma
[20] = system: SNB-19 CNS

Row | SMILES | growth [1] [%] | growth [2] | growth [3] | growth [4] | growth [5] | growth [6] [%] | growth [7] | growth [8] | growth [9] | growth [10] [%] | growth [11] | growth [12] | growth [13] [%] | growth [14] | growth [15] | growth [16] | growth [17] | growth [18] | growth [19] | growth [20] [%]
1 | CCc1nc2ccccc2[nH]1 | 125 | 102% | 122% | 103% | 113% | 103 | 119% | 104% | 102% | 99.8 | 108% | 108% | 91.1 | 106% | 101% | 110% | 98.9% | 107% | 105% | 
2 | O=C(O)c1ccccc1C(=O)Nc1ccc(Cl)cc1 | 103 | 68.6% | 109% | 104% | 128% | 94.5 | 101% | 98.6% | 78.3% |  | 98.5% | 104% | 95.8 | 89.9% | 96.6% | 93.9% | 48.8% | 63.8% | 96.7% | 102
3 | COc1cccc(-c2cnco2)c1OCc1c(C)c(COc2c(OC)cccc2-c2cnco2)c(C)c(COc2c(OC)cccc2-c2cnco2)c1C | 73.2 | 85% | 43.5% | 30.5% | 45.7% | 53.7 | 82.1% | 19.3% | 58.4% |  | 89.6% | 32.7% | 13 | 40% | 71.3% | 45.3% | 42.2% | 45.6% | 55.7% | 67.4
4 | O=C(O)c1ccc(CO)o1 | 113 | 109% | 113% | 112% | 104% | 109 | 102% | 99.6% | 85.5% |  | 103% | 106% | 90.7 | 91.8% | 105% | 107% | 101% | 109% | 103% | 103
5 | CO[C@H]1/C=C/O[C@@]2(C)Oc3c(C)c(O)c4c(c3C2=O)C(=O)C(/C=N/N(c2ccccc2)c2ccccc2)=C(NC(=O)/C(C)=C\C=C\[C@H](C)[C@H](O)[C@@H](C)[C@@H](O)[C@@H](C)[C@H](OC(C)=O)[C@@H]1C)C4=O | 12.9 | 7.47% (active) | -43.9% (active) | -40.1% (active) | -61.9% (active) | 14.9 | -72.3% (active) | -69.8% (active) | -22.5% (active) |  | -20.3% (active) | -12.7% (active) | 19.6 | -72.7% (active) | -2.79% (active) | -88.2% (active) | -71.1% (active) | -81.1% (active) | -58.3% (active) | 19.1
6 | NS(=O)(=O)c1cn(-c2ncnc3nc[nH]c23)ccc1=O | 103 | 84.6% | 82.9% | 89.3% | 130% | 93.3 | 49.3% | 105% | 138% |  | 94% | 101% | 75.4 | 102% | 96.1% | 97.6% | 89.7% | 99.9% | 105% | 97.2
7 | COc1ccc(C2=NC(=O)NC2c2ccc(OC)cc2)cc1 (configuration not stated) | 88.5 | 21.2% | 75.5% | 73.9% | 108% | 73.3 | 79.7% | 62.4% | 105% |  | 48.4% | 37.2% | 46.7 | 74.6% |  | 63% | 47.2% | 64% | 72.6% | 58.5
8 | NS(=O)(=O)c1cnccc1-n1ccc(=O)c(S(N)(=O)=O)c1 | 106 | 84.1% | 50.1% | 94% | 139% | 101 | 59.1% | 97.8% | 115% |  | 90.8% | 105% | 73.8 | 96.6% | 86.5% | 103% | 96.9% | 97.1% | 92.5% | 88.1
9 | CC(=O)Nc1ccc(C(=O)/C=C/c2ccccc2)cc1 | 89.8 | 79.9% | 104% | 93.2% | 97.4% | 85.4 | 104% | 96.6% | 70.3% |  | 77.3% | 44.6% | 75.9 | 76.3% | 84.3% | 91.5% | 90% | 61.8% | 93.4% | 80.5
10 | CC(C)OC(=O)NNC(=O)c1ccncc1 | 111 | 110% | 93% | 108% | 120% | 104 | 113% | 97.2% | 105% |  | 101% | 110% | 91 | 98.1% | 104% | 114% | 94% | 101% | 110% | 105
11 | C/C(=N\NC(N)=S)c1nc2ccc(Cl)cc2[nH]1 | 34.1 | 39.5% | 113% | 63.2% | 48.9% | 33.2 | 44.8% | 43% | 68.8% |  | 35.7% | 32.8% | 43.6 | 49.9% | 52.3% | 45.3% | 36.7% | 43.7% | 68.7% | 57.6
12 | Cc1c2c(cn1Cc1ccccc1)CCc1cn[nH]c1-2 | 117 | 51.8% | 105% | 89.3% | 87.6% | 89.6 | 81.5% | 92.7% | 107% |  | 99.3% | 94.5% | 92.2 | 89.3% | 74.9% | 89% | 76.8% | 90.8% | 105% | 86.9
13 | Cc1csc(NC(=O)c2sc3nc(-c4cccs4)ccc3c2N)n1 | 96.4 | 90.2% | 99.6% | 93.4% | 107% | 102 | 99.7% | 96.9% | 109% |  | 102% | 102% | 102 | 91.3% | 82.6% | 92.2% | 98.2% | 95.1% | 115% | 112
14 | CNC=O | 77.9 | 107% | 97% | 98.7% | 42.3% | 99.3 | 96.8% | 88.8% | 91.1% |  | 99.3% | 92.6% | 86.8 | 100% | 98.1% | 59.9% | 96.2% | 97.1% | 96.6% | 97.5
15 | COc1cc(/C=C/C(=O)c2cccc(-n3cc(-c4ccc(Cl)cc4)[nH]c3=O)c2)cc(OC)c1OC | 37.1 | 20.9% | 94.2% | 76.7% | 53.6% | 48.8 | 80.8% | 33.7% | 67.2% |  | 40.3% | -12% (active) | 84.9 | 30.9% | 47.7% | 58.2% | 72.4% | -47.4% (active) | 86.5% | 75.5
16 | O=C1CC(c2ccc3c(c2)OCO3)Nc2cc3c(cc21)OCO3 (configuration not stated) | 15.3 | 10.2% | 75.2% | 24.7% | -11.2% (active) | 44 | 7.59% (active) | 6.5% (active) | 39.6% |  | 14% | 1.47% (active) | 14.3 | 7.39% (active) | 17.7% | 1.16% (active) | 21% | 25.3% | 65.6% | 28.3
17 | CCCCn1c(=O)[nH]c(N)c(C(c2ccc(F)cc2)c2c(N)[nH]c(=O)n(CCCC)c2=O)c1=O | 79.1 | 52.9% | 87.7% | 62.9% | 65.5% | 54.1 | 56.8% | 75.3% | 65.9% |  | 95.7% | 66.4% | 62.2 | 65.3% | 53.9% | 36.7% | 55.6% | 58.9% | 74.7% | 74
